Activation data for two molecules are collected here from PubChem BioAssay AID1546 (The Scripps Research Institute Molecular Screening Center, 2009).

The list shows a part of the results. A number with no mark means an inactive call. Rule as the data show it: active = activation above about 45%; inactive = the rest.

The target of this experiment is Neuropeptide Y receptor type 1 (Homo sapiens) (UniProt P25929). The experiment in a line: human Y1 receptor positive modulation or activation – cell-based, confirmation (AID 1546).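 Also: cells challenged with NPY at its EC10 plus isoproterenol stimulus.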 The settings on record: cell-based NPY-Y1 potentiator/agonist assay; at 3.6 µM; stronger effect = higher value.
Chain of Neuropeptide Y receptor type 1 (Homo sapiens) (P25929 whole entry, looked up): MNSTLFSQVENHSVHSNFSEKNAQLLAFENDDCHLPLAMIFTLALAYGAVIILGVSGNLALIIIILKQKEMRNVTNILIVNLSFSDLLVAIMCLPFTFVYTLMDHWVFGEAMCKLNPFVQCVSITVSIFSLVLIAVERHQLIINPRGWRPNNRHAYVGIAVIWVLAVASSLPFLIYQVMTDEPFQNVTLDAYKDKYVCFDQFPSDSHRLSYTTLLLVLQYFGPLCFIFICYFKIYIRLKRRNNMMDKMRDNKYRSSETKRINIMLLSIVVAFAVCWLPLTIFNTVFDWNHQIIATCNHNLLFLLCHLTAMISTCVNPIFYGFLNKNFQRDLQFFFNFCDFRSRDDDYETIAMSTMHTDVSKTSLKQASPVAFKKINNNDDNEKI

Take `CSC1=NP(=S)(SC)N(C)c2nc3n(c21)CCC3` (configuration not stated): the activation is 13.8%. For `Cc1nn(Cc2ccccc2Cl)c(Cl)c1C(=O)OC(C(=O)NC(N)=O)C(C)C` (configuration not stated) the value was 43.3%.
